The record followed here is PubChem BioAssay AID652117 (Broad Institute, 2013).

Potency and affinity values are given separately. Active and inactive are the calls of the source.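 How the source made its calls: active means compounds whose fitted half-maximal cell-killing dose is no more than twice the top tested dose; inconclusive means flat moderate loss of cell viability, or an unreliable curve fit; inactive means the rest.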

This experiment is described as follows: HeLa cell cytotoxicity, dose response, cytotoxicity control, ATP luminescence, dry powder (AID 652117). The settings on record: HeLa viability, CellTiter-Glo ATP luminescence, 48 h; series mostly up to 26 µM.
With `O=C(NC1CCCC1)C1(CCOc2ccccc2)CCN(Cc2ccc(O)c(Cl)c2)CC1`, the compound was classed as inactive.

As to `C=CCOc1ccc(CN2CCC(CCOc3ccccc3)(C(=O)O)CC2)cc1Cl`, the outcome was inactive.

Take `CCOC(=O)C1(Cc2cccc(OC)c2)CCN(Cc2ccc(O)c(Cl)c2)CC1`: the call was inactive.

Consider `O=C(N1CCCC1)C1(CCOc2ccccc2)CCN(Cc2ccc(O)c(Cl)c2)CC1`, for which the compound was called inactive.

Consider `CCOC(=O)C1CCN(C(=O)OC(C)(C)C)CC1`, for which the compound was called inactive.

In the case of `CCNC(=O)C1(CCOc2ccccc2)CCN(Cc2ccc(O)c(Cl)c2)CC1`, the result was inactive.

For `C=CCOc1ccc(CN2CCC(CCOc3ccccc3)(C(=O)NCC)CC2)cc1Cl`, the compound was called inactive.

With `CCOC(=O)C1(CCOc2ccccc2)CCN(Cc2ccc(O)cc2)CC1`, the compound was called inactive.

Take `CCN(C)C(=O)C1(CCOc2ccccc2)CCN(Cc2ccc(O)c(Cl)c2)CC1`: the result was inactive.

Regarding `C=CCOc1ccc(CN2CCC(CCOc3ccccc3)(C(=O)N(C)CC)CC2)cc1Cl`, the compound was called inactive.

Regarding `CCOC(=O)C1(CCOc2ccccc2)CCN(C(=O)OC(C)(C)C)CC1`, the compound was classed as inactive.

With `CCOC(=O)C1(CCOc2ccccc2)CCN(Cc2ccc3[nH]c(=O)oc3c2)CC1`, the compound was called inactive.

Regarding `CCOC(=O)C1(CCOc2ccccc2)CCN(Cc2ccc(OC)cc2)CC1`, the outcome was inactive.

`CCOC(=O)C1(CCOc2ccccc2)CCN(C(=O)c2ccc(O)c(Cl)c2)CC1`: the outcome was inactive.

`C=CCOc1ccc(CN2CCC(CCOc3ccccc3)(C(=O)N3CCCC3)CC2)cc1Cl`: the call was inactive.

With `CCOC(=O)C1(CCOC)CCCN(Cc2ccc(Cl)cc2)C1` (stereo not given), the result was inactive.

For the compound `C=CCOc1ccc(CN2CCC(CCOc3ccccc3)(C(=O)OCC)CC2)cc1Cl`, the call was inactive.

For `CCOC(=O)C1(Cc2ccccc2)CCN(Cc2ccc(O)c(Cl)c2)CC1`, the call was inactive.

Take `C/C1=C\C[C@H](OC(=O)c2ccc(O)cc2)/C(C)=C/[C@@H](O)C(C)(C)CCC1`: the outcome was inactive.

Turning to `CCOC(=O)C1(CCOc2ccccc2)CCN(Cc2ccc(O)c(Cl)c2)CC1`, the compound was classed as inactive.

For the compound `C/C1=C\[C@@H](O)C(C)(C)CCCC2(C)OC2C[C@@H]1OC(=O)c1ccc(O)cc1` (stereo not given in full), the call was inactive.

In the case of `CCOC(=O)C1(CCOc2ccccc2)CCN(Cc2ccc(OC)c(Cl)c2)CC1`, the result was inactive.

For `CCOC(=O)C1(CCOC)CCN(Cc2ccc(O)c(Cl)c2)CC1`, the result was inactive.

Take `C=CCOc1ccc(CN2CCC(CCOc3ccccc3)(C(=O)NC3CCCC3)CC2)cc1Cl`: the compound was called inactive.

As for `O=C(Nc1ccccc1)C1(CCOc2ccccc2)CCN(Cc2ccc(O)c(Cl)c2)CC1`, the outcome was inactive.
